Assay [1] in a line: antimalarial activity against Dd2 strain (AID 2302;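 active means growth inhibition above 50% at the single 2 µM test dose, taken to imply half-maximal potency below 2 µM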;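 further: 0% = DMSO untreated growth and 100% = chloroquine plus artemisinin killed control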). To be noted: P. falciparum Dd2 in RBCs, LDH growth readout, 72 h; at 2 µM; stronger effect = higher value.
Assay [2] is described as follows: human hepatoma cell viability loss – ATP luminescence, cytotoxicity control for P. falciparum antimalarial project, primary screen (AID 2303;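 active means inhibition above 50%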;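 further: 0% = DMSO wells and 100% = digitonin-killed cells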). To be noted: HepG2 viability, 24-48 h, at 10 µM, stronger effect = higher value.
In assay [3] the target is L-lactate dehydrogenase (Plasmodium falciparum (isolate CDC / Honduras)) (UniProt Q27743). Briefly: PfLDH activity inhibition – cell lysate, 3D7 strain, counter-screen for P. falciparum growth inhibition project (AID 2304).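 Further: 0% = vehicle and 100% = reference inhibitor.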 To be noted: P. falciparum 3D7 crude extract, LDH APAD/NBT absorbance; at 2 µM; stronger effect = higher value.
L-lactate dehydrogenase (Plasmodium falciparum (isolate CDC / Honduras)), sequence (Q27743 whole entry, looked up): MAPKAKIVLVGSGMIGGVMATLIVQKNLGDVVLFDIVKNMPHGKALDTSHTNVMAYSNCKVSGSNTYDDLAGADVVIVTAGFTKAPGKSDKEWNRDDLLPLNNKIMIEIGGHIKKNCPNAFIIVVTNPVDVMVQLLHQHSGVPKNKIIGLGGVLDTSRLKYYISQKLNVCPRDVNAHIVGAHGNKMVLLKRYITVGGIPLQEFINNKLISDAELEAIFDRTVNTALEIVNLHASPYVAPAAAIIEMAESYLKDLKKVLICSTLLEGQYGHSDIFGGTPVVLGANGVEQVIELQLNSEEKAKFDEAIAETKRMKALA
Assay [4] in a line: inhibition of 3D7 malaria parasite growth – strain 3D7 (AID 2306).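 Further: 0% = DMSO wells and 100% = chloroquine plus artemisinin control wells.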 To be noted: P. falciparum 3D7 erythrocytic growth, LDH absorbance, 72 h; at 2 µM; stronger effect = higher value.
The target in assay [5] is Calcium-dependent protein kinase 1 (Plasmodium falciparum (isolate 3D7)) (UniProt P62344). Briefly: PfCDPK1 kinase inhibitors, biochemical, TCAMS library (AID 1159585; cut-off not given, nearly all actives have IC50 up to about 0.98 µM;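 further: inhibitors leave more ATP so luminescence rises with inhibition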). To be noted: recombinant PfCDPK1, Kinase-Glo ATP depletion luminescence. In general terms: Kinase-Glo measures the ATP left after a reaction by luminescence.
Calcium-dependent protein kinase 1 (Plasmodium falciparum (isolate 3D7)), sequence (P62344 whole entry, looked up): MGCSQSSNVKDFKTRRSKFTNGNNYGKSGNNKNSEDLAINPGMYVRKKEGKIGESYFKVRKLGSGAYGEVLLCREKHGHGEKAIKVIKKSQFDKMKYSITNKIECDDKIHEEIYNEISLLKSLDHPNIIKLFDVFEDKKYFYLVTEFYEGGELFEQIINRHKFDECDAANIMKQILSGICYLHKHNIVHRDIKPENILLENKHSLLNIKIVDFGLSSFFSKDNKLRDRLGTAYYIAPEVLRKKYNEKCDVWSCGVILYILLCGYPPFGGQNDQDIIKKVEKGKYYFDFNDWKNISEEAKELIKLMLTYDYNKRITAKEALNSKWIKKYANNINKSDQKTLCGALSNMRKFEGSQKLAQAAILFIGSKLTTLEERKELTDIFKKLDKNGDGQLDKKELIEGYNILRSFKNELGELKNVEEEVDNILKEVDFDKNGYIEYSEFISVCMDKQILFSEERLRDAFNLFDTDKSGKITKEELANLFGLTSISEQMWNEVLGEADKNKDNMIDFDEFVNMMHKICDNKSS
The target in assay [6] is Plasmodium falciparum protein kinase 6 (PK6, PF3D7_1337100) (UniProt Q8IDW1). Briefly: PfPK6 kinase inhibitors, biochemical, TCAMS library (AID 1159586). To be noted: recombinant PfPK6, Kinase-Glo ATP depletion luminescence.
Plasmodium falciparum protein kinase 6 (PK6, PF3D7_1337100), sequence (Q8IDW1 1-305): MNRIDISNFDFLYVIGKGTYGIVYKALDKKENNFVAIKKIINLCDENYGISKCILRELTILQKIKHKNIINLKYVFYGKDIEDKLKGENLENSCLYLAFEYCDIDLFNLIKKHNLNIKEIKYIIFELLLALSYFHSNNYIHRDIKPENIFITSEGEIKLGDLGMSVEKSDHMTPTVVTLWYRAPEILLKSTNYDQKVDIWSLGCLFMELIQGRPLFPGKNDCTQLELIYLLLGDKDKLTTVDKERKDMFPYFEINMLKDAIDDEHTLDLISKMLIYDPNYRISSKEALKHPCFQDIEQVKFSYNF
Assay [7] deals with Protein kinase 7 (PK7), Plasmodium falciparum 3D7 (PF3D7_0213400) (UniProt Q7YTF7). Put plainly: inhibition of Plasmodium PK7 catalytic activity – biochemical, TCAMS antimalarial set, Kinase-Glo luminescence (AID 1159587). To be noted: recombinant PfPK7, Kinase-Glo ATP depletion luminescence.
Protein kinase 7 (PK7), Plasmodium falciparum 3D7 (PF3D7_0213400), sequence (Q7YTF7 1-343): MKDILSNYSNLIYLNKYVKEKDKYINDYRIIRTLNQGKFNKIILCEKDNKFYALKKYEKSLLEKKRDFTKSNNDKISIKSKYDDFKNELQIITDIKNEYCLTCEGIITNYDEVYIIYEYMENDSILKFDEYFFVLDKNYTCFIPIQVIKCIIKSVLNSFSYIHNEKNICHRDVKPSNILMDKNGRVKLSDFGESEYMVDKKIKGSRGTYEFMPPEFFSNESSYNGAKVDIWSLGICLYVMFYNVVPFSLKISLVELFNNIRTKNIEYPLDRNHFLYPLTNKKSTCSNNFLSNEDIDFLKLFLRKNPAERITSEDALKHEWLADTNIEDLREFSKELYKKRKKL
Assay [8] has as its target Calcium-dependent protein kinase 4 (Plasmodium falciparum (isolate 3D7)) (UniProt Q8IBS5). Put plainly: PfCDPK4 kinase inhibitors, biochemical, TCAMS library (AID 1159588; cut-off not given, nearly all actives have IC50 up to about 0.91 µM). The note with it: recombinant PfCDPK4, Kinase-Glo ATP depletion luminescence.

“And” between values parts separate entries of the source, which are not always exact repeats. Identical values can stand only once. For some assays here: Measured potencies and affinities stand elsewhere. Some compounds were tested as several samples or in several runs, with calls that do not always agree. The source made the active and inactive calls. Unless noted, how the calls were made is not given here.

For 19 compounds, growth inhibition, inhibition and outcome results are on record in PubChem BioAssay.

One may read the inhibition as the drop in the measured response relative to a control, in per cent.

Calcium-dependent protein kinase 4 (Plasmodium falciparum (isolate 3D7)), sequence (Q8IBS5 whole entry, looked up): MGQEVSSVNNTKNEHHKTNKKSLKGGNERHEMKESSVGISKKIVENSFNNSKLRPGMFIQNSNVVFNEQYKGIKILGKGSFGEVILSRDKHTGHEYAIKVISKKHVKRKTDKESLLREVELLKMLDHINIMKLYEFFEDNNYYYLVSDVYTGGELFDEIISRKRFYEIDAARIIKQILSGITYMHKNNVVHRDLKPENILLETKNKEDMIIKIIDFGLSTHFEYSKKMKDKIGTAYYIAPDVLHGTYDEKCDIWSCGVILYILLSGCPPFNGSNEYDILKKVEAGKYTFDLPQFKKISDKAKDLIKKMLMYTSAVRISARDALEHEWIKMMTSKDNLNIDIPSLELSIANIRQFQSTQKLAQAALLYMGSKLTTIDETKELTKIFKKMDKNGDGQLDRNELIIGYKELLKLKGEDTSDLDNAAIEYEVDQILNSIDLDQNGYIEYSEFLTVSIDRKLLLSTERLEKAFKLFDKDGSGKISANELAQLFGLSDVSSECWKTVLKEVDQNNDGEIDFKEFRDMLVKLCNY

On to `Cc1cc(NN=Cc2ccc(Cl)cc2)c2ccccc2n1`, for which the values for the growth inhibition in assay [1] and in assay [4] were 87% (active) and 100% (active), respectively. For the same compound, the figures for the inhibition in assay [2] and in assay [3] were 5% (inactive) and -3% (inactive), respectively. The outcome in assay [5], in assay [6], in assay [7] and in assay [8] was inactive.

With `COc1ccccc1N1CCN(Cc2cc(C(C)C)c(C)cc2O)CC1`, the growth inhibition in assay [1] is 98% (active); in assay [4], 97% (active). Further, the values for the inhibition in assay [2] and in assay [3] were 7% (inactive) and 2% (inactive), respectively. In addition, the result in assay [5], in assay [6], in assay [7] and in assay [8] was inactive.

Take `CCCCCCNc1c2ccccc2nc2ccccc12`: the values for the growth inhibition in assay [1] and in assay [4] were 32% (inactive) and 97% (active), respectively. Further, the inhibition in assay [2] was 24% (inactive); in assay [3], -3% (inactive). Also, the result in assay [5], in assay [6], in assay [7] and in assay [8] was inactive.

Regarding `c1ccc(CN2CCC(NCc3ccc(-c4ccc(CNC5CCCC5)cc4)cc3)CC2)cc1`, the growth inhibition is 98% (active) in assay [1] and 101% (active) in assay [4]. The inhibition in assay [2] was 24% (inactive); in assay [3] it was -4% (inactive). Also, the result in assay [5], in assay [6], in assay [7] and in assay [8] was inactive.

With `CN1CCC(NCc2ccc(-c3ccc(S(=O)(=O)NC4CCC4)s3)cc2)CC1`, the growth inhibition in assay [1] was 31% (inactive); in assay [4] it was 92% (active). Besides, the inhibition in assay [2] was 31% (inactive); in assay [3], 1% (inactive). Also, the outcome in assay [5], in assay [6], in assay [7] and in assay [8] was inactive.

Take `O=C(NC1CC1)c1cnc(N2CCCC(c3ccccc3)C2)c(Cl)c1` (configuration not stated): the values for the growth inhibition in assay [1] and in assay [4] were 94% (active) and 95% (active), respectively. Further, the inhibition is 6% (inactive) in assay [2] and -3% (inactive) in assay [3]. The result in assay [5], in assay [6], in assay [7] and in assay [8] was inactive.

Consider `CC(=O)Nc1cccc(C(=O)Nc2cccc(-c3cccc(-c4nc5ccccc5[nH]4)c3)c2)c1`, for which the growth inhibition was 66% (active) in assay [1] and 100% (active) in assay [4]. The inhibition in assay [2] was 41% (inactive); in assay [3], -5% (inactive). The outcome in assay [5], in assay [6], in assay [7] and in assay [8] was inactive.

As to `CCCCCCN1CCCN(Cc2ccc(C(=O)Nc3ccc(CC)cc3)cc2)CC1`, the growth inhibition in assay [1] is 50% (active); in assay [4], 97% (active). Further, the figures for the inhibition in assay [2] and in assay [3] were 53% (active) and 2% (inactive), respectively. Further, the result in assay [5], in assay [6], in assay [7] and in assay [8] was inactive.

For the compound `COc1ccc2ncc(F)c(C(O)CN3CCC(NCc4ccc5c(n4)NC(=O)CO5)CC3)c2c1` (configuration not stated), the growth inhibition in assay [1] was 51% (active) and 88% (active); in assay [4], 99% (active) and 100% (active). Besides, the inhibition in assay [2] was 6% (inactive) and 51% (active); in assay [3] it was 3% (inactive) and -2% (inactive). Moreover, the result in assay [5], in assay [6], in assay [7] and in assay [8] was inactive.

Regarding `N#Cc1ccc2c(c1)CN(CCC1CCC(NC(=O)/C=C/c3c[nH]c4ccccc34)CC1)CC2` (configuration not stated), the growth inhibition in assay [1] is 24% (inactive) and 27% (inactive); in assay [4], 92% (active) and 97% (active). The inhibition is 10% (inactive) and 20% (inactive) in assay [2]; -3% (inactive) and -9% (inactive) in assay [3]. The result in assay [5], in assay [6], in assay [7] and in assay [8] was inactive.

As for `COc1ccc(Cl)cc1S(=O)(=O)Nc1cccc(CCN2CCC(N3CCCCC3)CC2)c1`, the growth inhibition was 9% (inactive) in assay [1] and 101% (active) in assay [4]. Besides, the inhibition in assay [2] is 33% (inactive); in assay [3], 4% (inactive). For the same compound, the outcome in assay [5], in assay [6], in assay [7] and in assay [8] was inactive.

With `CC(C)CNCc1cccc(-c2ccc(CNC3CCN(Cc4ccccc4)CC3)cc2)c1`, the growth inhibition was 99% (active) in assay [1] and 100% (active) in assay [4]. The inhibition in assay [2] is 44% (inactive); in assay [3], 3% (inactive). Further, the result in assay [5], in assay [6], in assay [7] and in assay [8] was inactive.

Turning to `Cc1sc2ccc(Cl)cc2c1S(=O)(=O)Nc1ccc2nccc(N3C[C@@H](C)N[C@@H](C)C3)c2c1`, the growth inhibition in assay [1] and in assay [4] was 100% (active) each time. In addition, the inhibition in assay [2] is 17% (inactive); in assay [3] it was 0% (inactive). Further, the result in assay [5], in assay [6], in assay [7] and in assay [8] was inactive.

Turning to `CC1CN(Cc2cccc(-c3ccc(-c4nc5ccc(F)cc5[nH]4)cc3)c2)CC(C)O1` (configuration not stated), the growth inhibition in assay [1] was 88% (active); in assay [4] it was 87% (active). Further, the inhibition is 45% (inactive) in assay [2] and -3% (inactive) in assay [3]. The outcome in assay [5], in assay [6], in assay [7] and in assay [8] was inactive.

Regarding `COc1ccc(CN(C)CCCSc2ccc(NC(=O)c3cccc4c(=O)cc(-c5ccccc5)[nH]c34)cc2)cc1OC`, the values for the growth inhibition in assay [1] and in assay [4] were 94% (active) and 93% (active), respectively. Besides, the inhibition was 15% (inactive) in assay [2] and -6% (inactive) in assay [3]. The result in assay [5], in assay [6], in assay [7] and in assay [8] was inactive.

Take `CC1(CCc2ccccc2)N=C(N)N=C(N)C1c1ccc(Cl)c(Cl)c1` (configuration not stated): the results for the growth inhibition in assay [1] and in assay [4] were 39% (inactive) and 98% (active), respectively. For the same compound, the inhibition in assay [2] was 19% (inactive); in assay [3] it was -8% (inactive). Besides, the outcome in assay [5], in assay [6], in assay [7] and in assay [8] was inactive.

With `Fc1ccc2ncc(Cl)c(CCN3CCC(NCc4cc5c(cn4)OCCO5)CC3)c2c1`, the growth inhibition in assay [1] was 20% (inactive); in assay [4], 93% (active). Also, the inhibition in assay [2] is 24% (inactive); in assay [3] it was -4% (inactive). Further, the outcome in assay [5], in assay [6], in assay [7] and in assay [8] was inactive.

With `O=C(Nc1ccc(C(F)(F)F)cc1)Nc1ccccc1N1CCNCC1`, the growth inhibition in assay [1] was 69% (active); in assay [4], 94% (active). Moreover, the figures for the inhibition in assay [2] and in assay [3] were 39% (inactive) and 4% (inactive), respectively. In addition, the result in assay [5], in assay [6], in assay [7] and in assay [8] was inactive.

Turning to `CC(C)(C)c1ccc(N2C(N)=NC(N)=NC2(C)C)cc1`, the growth inhibition in assay [1] is -2% (inactive); in assay [4], 93% (active). Also, the inhibition in assay [2] is 27% (inactive); in assay [3], -2% (inactive). The result in assay [5], in assay [6], in assay [7] and in assay [8] was inactive.
